# Biological target: Protein-tyrosine kinase 2-beta (Homo sapiens) (UniProt Q14289)
# Details: at 0.1 µM
# Sequence of Protein-tyrosine kinase 2-beta (Homo sapiens) (Q14289 whole entry, looked up): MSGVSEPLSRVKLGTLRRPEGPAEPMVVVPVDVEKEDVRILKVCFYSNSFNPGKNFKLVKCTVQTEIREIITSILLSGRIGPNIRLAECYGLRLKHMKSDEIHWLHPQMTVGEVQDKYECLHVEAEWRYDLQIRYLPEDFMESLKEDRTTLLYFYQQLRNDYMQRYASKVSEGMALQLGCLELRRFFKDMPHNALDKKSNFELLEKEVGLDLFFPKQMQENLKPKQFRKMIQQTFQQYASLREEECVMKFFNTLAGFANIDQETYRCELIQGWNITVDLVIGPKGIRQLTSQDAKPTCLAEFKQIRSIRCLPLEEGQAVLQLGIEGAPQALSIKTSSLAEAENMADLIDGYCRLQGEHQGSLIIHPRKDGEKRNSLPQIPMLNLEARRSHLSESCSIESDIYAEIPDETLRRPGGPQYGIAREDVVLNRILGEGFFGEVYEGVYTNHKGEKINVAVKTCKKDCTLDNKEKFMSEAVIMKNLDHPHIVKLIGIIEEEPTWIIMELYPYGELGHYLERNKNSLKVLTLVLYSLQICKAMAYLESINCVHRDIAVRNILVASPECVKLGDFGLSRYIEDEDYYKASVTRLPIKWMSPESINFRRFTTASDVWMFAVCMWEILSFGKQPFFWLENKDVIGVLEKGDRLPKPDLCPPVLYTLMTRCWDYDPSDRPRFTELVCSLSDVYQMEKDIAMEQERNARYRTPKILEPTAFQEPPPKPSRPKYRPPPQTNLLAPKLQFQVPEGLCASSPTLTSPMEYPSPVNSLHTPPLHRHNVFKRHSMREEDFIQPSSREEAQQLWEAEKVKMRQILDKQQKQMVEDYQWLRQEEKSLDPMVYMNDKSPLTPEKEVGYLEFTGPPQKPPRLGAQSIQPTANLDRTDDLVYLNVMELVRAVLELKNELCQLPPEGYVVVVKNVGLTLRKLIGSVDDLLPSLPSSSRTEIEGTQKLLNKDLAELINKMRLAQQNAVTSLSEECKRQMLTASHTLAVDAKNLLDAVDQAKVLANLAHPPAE
row,SMILES,inhibition [%]
1,Cn1cc(C=C2C(=O)Nc3cccnc32)c2ccccc21,5.59
2,CS(=O)(=O)CCNCc1nc(-c2ccc3ncnc(Nc4ccc(F)c(Cl)c4)c3c2)cs1,-0.72
3,O=C1Nc2ccc(C(=O)c3ccco3)cc2C1=Cc1cc(Cl)c(O)c(Cl)c1,15
4,COc1cc2ncn(-c3cc(O[C@H](C)c4ccccc4Cl)c(C(N)=O)s3)c2cc1OC,10.3
5,CS(=O)(=O)CCN(CC#N)Cc1ccc(-c2ccc3ncnc(Nc4ccc(OCc5cccc(F)c5)c(Cl)c4)c3c2)o1,3.85
6,CC(C)=Cc1cccc2c1/C(=N/Nc1ccc(S(N)(=O)=O)cc1)C(=O)N2,3.24
7,CCn1c(-c2nonc2N)nc2c(C#CC(C)(C)O)nc(OC[C@@H](N)c3ccccc3)cc21,-0.92

# Biological target: Protein-tyrosine kinase 2-beta (Homo sapiens) (UniProt Q14289)
# Details: at 1 µM
row,SMILES,inhibition [%]
1,Nc1ncnc2occ(-c3ccc(NC(=O)Nc4cc(C(F)(F)F)cc(C(F)(F)F)c4)cc3)c12,19.4
2,CCn1c(-c2nonc2N)nc2c(N3CCCC3)nccc21,-3.88
3,CCn1c(-c2nonc2N)nc2cnc(Oc3cccc(NC(=O)c4ccc(OCCN5CCOCC5)cc4)c3)cc21,13
4,COc1ccccc1Nc1ncc(-c2ccccc2)o1,11.1
5,Cc1cccc(-c2n[nH]cc2-c2ccc3ncccc3n2)n1,0.67
6,CC1=C(C(=O)Nc2ccc3[nH]ncc3c2)C(c2ccc(F)cc2)NC(=O)N1 (configuration not stated),8.37
7,CCCN1CCC=C(c2ccc(Nc3nc(Nc4ccccc4C(N)=O)c4cc[nH]c4n3)c(C)c2)C1,94.9
8,CS(=O)(=O)Nc1ccc(N/C=C2\C(=O)Nc3ccccc32)cc1,20.1
9,CS(=O)(=O)CCNCc1ccc(-c2ccc3ncnc(Nc4ccc(OCc5cccc(F)c5)c(C(F)(F)F)c4)c3c2)o1,10.4
10,COc1ccc(-c2nn3ncccc3c2-c2ccnc(Nc3ccc(Cl)c(C(F)(F)F)c3)n2)cc1,10.5
11,c1cnn2ncc(-c3ccnc(Nc4ccc5c(c4)OCCO5)n3)c2c1,84.6
12,CCn1c(-c2nonc2N)nc2cncc(C(=O)N3CC[C@H](N)C3)c21,7.69
13,NCc1ccc(-c2nc(-c3ccc(Cl)c(O)c3)c(-c3ccncc3)[nH]2)cc1,-0.14
14,COc1cc2ncn(-c3cc(OCc4ccccc4C(F)(F)F)c(C(N)=O)s3)c2cc1OC,19.4
15,COc1ccc(-c2ccncc2)cc1C(N)=O,11.3
16,Cc1cc(O)cc(C)c1/C=C/c1cncc(-c2nn[nH]n2)c1,12.1

row,SMILES,inhibition [%]
1,Nc1nc(-c2ccc3c(c2)C(=Cc2cc(Br)c(O)c(Br)c2)C(=O)N3)cs1,6.43
2,COc1cccc(-n2ncc3c(N/N=C/c4cccc(F)c4)ncnc32)c1,9.99
3,COC(=O)Nc1nc2cc(Oc3ccc(NC(=O)Nc4cccc(C(=O)O)c4)cc3)ccc2[nH]1,6.37
4,Cc1nn(C)c2cc(N(C)c3ccnc(Nc4cccc(S(N)(=O)=O)c4)n3)ccc12,17.8
5,COc1cc2ncn(-c3cc(OCc4ccccc4Cl)c(C(N)=O)s3)c2cc1OC,6.28
6,CC(=O)Nc1cccc(C#Cc2cncnc2Nc2ccc(OCc3cccc(F)c3)c(Cl)c2)n1,8.14
7,COc1ccc(COc2ccc(Cc3cnc(N)nc3N)cc2OC)cc1,-2.43
8,Nc1nc(-c2ccccn2)c(-c2ccc3ncccc3n2)s1,12.2
9,CC1=C(C(=O)Nc2ccc3[nH]ncc3c2)C(c2ccc3ccccc3c2)CC(=O)N1 (configuration not stated),7.64
10,Cn1cc(C=C2C(=O)Nc3cccnc32)c2ccccc21,25.2
11,CS(=O)(=O)CCNCc1nc(-c2ccc3ncnc(Nc4ccc(F)c(Cl)c4)c3c2)cs1,1.64
12,O=C1Nc2ccc(C(=O)c3ccco3)cc2C1=Cc1cc(Cl)c(O)c(Cl)c1,34.6
13,COc1cc2ncn(-c3cc(O[C@H](C)c4ccccc4Cl)c(C(N)=O)s3)c2cc1OC,32.2
14,CS(=O)(=O)CCN(CC#N)Cc1ccc(-c2ccc3ncnc(Nc4ccc(OCc5cccc(F)c5)c(Cl)c4)c3c2)o1,9.33
15,CC(C)=Cc1cccc2c1/C(=N/Nc1ccc(S(N)(=O)=O)cc1)C(=O)N2,27.5
16,CCn1c(-c2nonc2N)nc2c(C#CC(C)(C)O)nc(OC[C@@H](N)c3ccccc3)cc21,9.22

# Biological target: Proto-oncogene tyrosine-protein kinase receptor Ret (Homo sapiens) (UniProt P07949);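 further: reported figure is the mean of RET inhibition measurements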
# Details: at 0.1 µM
# Sequence of Proto-oncogene tyrosine-protein kinase receptor Ret (Homo sapiens) (P07949 whole entry): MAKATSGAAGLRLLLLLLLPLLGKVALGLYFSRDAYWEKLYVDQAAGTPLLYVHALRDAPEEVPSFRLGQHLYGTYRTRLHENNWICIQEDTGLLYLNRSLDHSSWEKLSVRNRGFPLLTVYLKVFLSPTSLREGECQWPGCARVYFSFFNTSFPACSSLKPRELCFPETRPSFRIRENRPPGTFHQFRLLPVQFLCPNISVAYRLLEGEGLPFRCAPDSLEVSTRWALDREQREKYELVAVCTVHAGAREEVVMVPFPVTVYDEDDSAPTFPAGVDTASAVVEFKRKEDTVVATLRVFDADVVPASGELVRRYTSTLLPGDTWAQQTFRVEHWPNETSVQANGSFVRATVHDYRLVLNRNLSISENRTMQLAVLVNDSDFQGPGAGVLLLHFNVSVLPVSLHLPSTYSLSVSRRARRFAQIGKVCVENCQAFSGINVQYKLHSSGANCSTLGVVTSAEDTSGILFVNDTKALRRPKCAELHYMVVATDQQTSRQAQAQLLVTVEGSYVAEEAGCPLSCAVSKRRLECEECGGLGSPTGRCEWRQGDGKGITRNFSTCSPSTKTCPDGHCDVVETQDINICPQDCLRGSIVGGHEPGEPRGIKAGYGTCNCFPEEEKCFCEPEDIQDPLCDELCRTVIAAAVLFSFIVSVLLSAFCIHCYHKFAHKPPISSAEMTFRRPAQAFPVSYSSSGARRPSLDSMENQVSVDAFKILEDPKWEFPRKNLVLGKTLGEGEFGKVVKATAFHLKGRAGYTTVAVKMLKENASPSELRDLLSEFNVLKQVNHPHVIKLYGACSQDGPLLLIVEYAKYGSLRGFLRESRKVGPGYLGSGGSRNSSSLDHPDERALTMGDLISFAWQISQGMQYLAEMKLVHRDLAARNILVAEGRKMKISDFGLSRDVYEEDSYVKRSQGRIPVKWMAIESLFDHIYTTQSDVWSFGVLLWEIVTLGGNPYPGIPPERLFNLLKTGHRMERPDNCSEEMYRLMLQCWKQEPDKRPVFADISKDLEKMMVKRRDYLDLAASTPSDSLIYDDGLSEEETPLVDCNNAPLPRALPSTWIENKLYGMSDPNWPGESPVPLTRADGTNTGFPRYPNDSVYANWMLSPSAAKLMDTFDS
row,SMILES,inhibition [%]
1,Nc1ncnc2occ(-c3ccc(NC(=O)Nc4cc(C(F)(F)F)cc(C(F)(F)F)c4)cc3)c12,76.4
2,CCn1c(-c2nonc2N)nc2c(N3CCCC3)nccc21,4.49
3,CCn1c(-c2nonc2N)nc2cnc(Oc3cccc(NC(=O)c4ccc(OCCN5CCOCC5)cc4)c3)cc21,6.91
4,COc1ccccc1Nc1ncc(-c2ccccc2)o1,5.4
5,Cc1cccc(-c2n[nH]cc2-c2ccc3ncccc3n2)n1,1.65
6,CC1=C(C(=O)Nc2ccc3[nH]ncc3c2)C(c2ccc(F)cc2)NC(=O)N1 (configuration not stated),6.58
7,CCCN1CCC=C(c2ccc(Nc3nc(Nc4ccccc4C(N)=O)c4cc[nH]c4n3)c(C)c2)C1,5.97
8,CS(=O)(=O)Nc1ccc(N/C=C2\C(=O)Nc3ccccc32)cc1,10.4
9,CCN1CCC(CC(=O)Nc2n[nH]c3nc(-c4cccs4)c(Br)cc23)CC1,1.65
10,CS(=O)(=O)CCNCc1ccc(-c2ccc3ncnc(Nc4ccc(OCc5cccc(F)c5)c(C(F)(F)F)c4)c3c2)o1,6.1
11,COc1ccc(-c2nn3ncccc3c2-c2ccnc(Nc3ccc(Cl)c(C(F)(F)F)c3)n2)cc1,2.17
12,c1cnn2ncc(-c3ccnc(Nc4ccc5c(c4)OCCO5)n3)c2c1,5.62
13,CCn1c(-c2nonc2N)nc2cncc(C(=O)N3CC[C@H](N)C3)c21,5.56
14,NCc1ccc(-c2nc(-c3ccc(Cl)c(O)c3)c(-c3ccncc3)[nH]2)cc1,47.6
15,COc1cc2ncn(-c3cc(OCc4ccccc4C(F)(F)F)c(C(N)=O)s3)c2cc1OC,14.5
16,COc1ccc(-c2ccncc2)cc1C(N)=O,3.52
17,Cc1cc(O)cc(C)c1/C=C/c1cncc(-c2nn[nH]n2)c1,1.14

row,SMILES,inhibition [%]
1,Nc1nc(-c2ccc3c(c2)C(=Cc2cc(Br)c(O)c(Br)c2)C(=O)N3)cs1,7.13
2,COc1cccc(-n2ncc3c(N/N=C/c4cccc(F)c4)ncnc32)c1,2.64
3,COC(=O)Nc1nc2cc(Oc3ccc(NC(=O)Nc4cccc(C(=O)O)c4)cc3)ccc2[nH]1,7.47
4,Cc1nn(C)c2cc(N(C)c3ccnc(Nc4cccc(S(N)(=O)=O)c4)n3)ccc12,11.9
5,COc1cc2ncn(-c3cc(OCc4ccccc4Cl)c(C(N)=O)s3)c2cc1OC,17.7
6,CC(=O)Nc1cccc(C#Cc2cncnc2Nc2ccc(OCc3cccc(F)c3)c(Cl)c2)n1,-1.11
7,COc1ccc(COc2ccc(Cc3cnc(N)nc3N)cc2OC)cc1,9.65
8,Nc1nc(-c2ccccn2)c(-c2ccc3ncccc3n2)s1,1.19
9,CC1=C(C(=O)Nc2ccc3[nH]ncc3c2)C(c2ccc3ccccc3c2)CC(=O)N1 (configuration not stated),20.4
10,COc1ccc(-c2coc3ncnc(N)c23)cc1,4.27
11,CS(=O)(=O)CCNCc1nc(-c2ccc3ncnc(Nc4ccc(F)c(Cl)c4)c3c2)cs1,4.76
12,O=C1Nc2ccc(C(=O)c3ccco3)cc2C1=Cc1cc(Cl)c(O)c(Cl)c1,19.6
13,COc1cc2ncn(-c3cc(O[C@H](C)c4ccccc4Cl)c(C(N)=O)s3)c2cc1OC,18.2
14,CS(=O)(=O)CCN(CC#N)Cc1ccc(-c2ccc3ncnc(Nc4ccc(OCc5cccc(F)c5)c(Cl)c4)c3c2)o1,0.24
15,CC(C)=Cc1cccc2c1/C(=N/Nc1ccc(S(N)(=O)=O)cc1)C(=O)N2,14.8
16,CCn1c(-c2nonc2N)nc2c(C#CC(C)(C)O)nc(OC[C@@H](N)c3ccccc3)cc21,7.49
